MITF inhib: MITF inhibition. inhibition, % (test concentration not listed). TRPM1 promoter luciferase, luminescence, 24 h. AID 2240. 37,000 tested, 0.28% active; in the data active = inhibition above about 85%; inconclusive = no clear call, values can overlap the other calls; inactive = below about 68%;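 also: human melanocyte line stably carrying TRPM1 promoter luciferase reporter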
Hedgehog inh: Sonic Hedgehog pathway inhibition. inhibition, % (no concentration beside the values). AID 2313. Shh-LIGHT2 Gli-luciferase reporter, 30 h. 22,000 tested, 2.1% active;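 active = mean inhibition across valid replicates above about 65%, limit read from the data; inconclusive = mean under the limit, yet half or more replicates past it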;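 also: pathway switched on by Shh-conditioned medium diluted 1 in 25 in low serum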
NOMO-1 viab: STK33 inhibitor candidate reducing NOMO-1 cell viability; NOMO-1 AML viability, CellTiter-Glo luminescence, 72 h; inhibition, % (no concentration beside the values); 37,000 tested, 7.5% active; AID 2330; in the data active = inhibition above about 80%; inconclusive = no clear call, values can overlap the other calls
Active calls of the source: *; ? = inconclusive; / = not tested or not shown. A selection: hits, their analogues and other compounds. The true share with any hit is near 8.1%.

SMILES	MITF inhib	Hedgehog inh	NOMO-1 viab
Clc1ccc(Sc2cn[nH]c2-c2ccc3c(c2)OCCO3)cc1	4	79*	?
Cc1ccc(S(=O)(=O)Nc2ccc3c(c2)CC(=O)N([C@H](C)CO)C[C@@H](C)[C@@H](CN(C)Cc2ccc(Oc4ccccc4)cc2)O3)cc1	0	35	115*
COc1cc(-c2nnc(SCC(=O)c3ccccc3)n2-c2ccccc2)cc(OC)c1OC	1	/	42
COc1cccc(NC(=O)CSc2nnc(-c3cccc(C)c3)n2-c2ccccc2)c1	37	/	-7
Cc1ccc(-c2csc3nnc(SCC(=O)c4ccc5c(c4)OCCO5)n23)cc1C	2	/	55
Cc1ccc(-c2ccc(OC(=O)c3ccccc3F)cc2)cc1	-50	-19	9
CC(C)NC(=O)Nc1cccc2c1O[C@@H](CN(C)S(=O)(=O)c1ccc(Cl)cc1)[C@@H](C)CN([C@H](C)CO)C2=O	-2	102*	26
COC(=O)COc1cc(Cl)c(C2NC(=S)NC(c3ccccc3)=C2C(C)=O)cc1OC (stereo not given)	16	/	117*
Cc1ccc(S(=O)(=O)N(C)C[C@H]2Oc3c(NC(=O)Nc4ccc(C(F)(F)F)cc4)cccc3C(=O)N([C@H](C)CO)C[C@H]2C)cc1	4	-19	85*
Nc1ccc2nc(SCC(=O)Nc3ccc(Oc4ccccc4)cc3)sc2c1	14	/	22
CNC(=O)CN(c1cc(Cl)c(Cl)cc1Cl)S(C)(=O)=O	-11	/	-5
COc1cccc2cc(-c3nnc(SCC(=O)N4c5ccccc5Sc5ccccc54)n3C)oc12	-4	/	33
C[C@H](CO)N1C[C@H](C)[C@H](CN(C)Cc2ccc(-c3ccccc3)cc2)Oc2c(NC(=O)c3ccncc3)cccc2C1=O	6	36	54
C[C@]12CCC3c4ccc(O)cc4CC[C@H]3C1CC[C@H]2O (stereo not given in full)	13	5	96*
COc1cc(C2c3c(oc4ccc(Cl)cc4c3=O)C(=O)N2Cc2ccco2)cc(Br)c1O (stereo not given)	7	/	43
CCOc1cccc(-c2nnc(SCC(=O)n3c4c(c5ccccc53)CCCC4)n2C)c1	-10	/	-3
O=c1onc(-c2cccc(Cl)c2)n1-c1ccccc1	-6	-28	12
C[C@@H]1CN([C@H](C)CO)C(=O)c2cc(NC(=O)c3ccncc3)ccc2O[C@H]1CN(C)Cc1ccc(Cl)c(Cl)c1	-9	/	48
O=[N+]([O-])c1ccc(N2CCN(S(=O)(=O)c3ccc(F)cc3)CC2)cc1NCc1cccnc1	8	/	-8
C[C@@H]1CN([C@@H](C)CO)C(=O)Cc2cc(NC(=O)CCC(F)(F)F)ccc2O[C@@H]1CN(C)S(=O)(=O)c1ccccc1	-2	-16	17
C[C@@H]1CN([C@H](C)CO)C(=O)c2cccc(NC(=O)C3CCCCC3)c2O[C@H]1CN(C)Cc1ccc(Oc2ccccc2)cc1	31	17	52
C[C@@H]1CN([C@H](C)CO)C(=O)c2cc(NC(=O)Nc3ccc(C(F)(F)F)cc3)ccc2O[C@H]1CN(C)C(=O)Nc1cccc2ccccc12	5	18	117*
C[C@@H]1CN([C@H](C)CO)C(=O)Cc2cc(NC(=O)NC3CCCCC3)ccc2O[C@@H]1CN(C)Cc1ccc(Oc2ccccc2)cc1	28	/	111*
C[C@H]1CN([C@@H](C)CO)C(=O)Cc2cc(NS(=O)(=O)c3cccs3)ccc2O[C@H]1CN(C)Cc1ccc(C(=O)Nc2ccccc2N)cc1	37	/	141*
O=C(Nc1ccc(S(=O)(=O)NC23CC4CC(CC(C4)C2)C3)cc1)C1CC1	4	-2	33
SMILES	MITF inhib	Hedgehog inh	NOMO-1 viab
C[C@@H]1CN([C@H](C)CO)C(=O)c2cccc(NC(=O)Nc3ccc(C(F)(F)F)cc3)c2O[C@@H]1CN(C)Cc1ccc2c(c1)OCO2	1	-25	104*
C(=N/n1cnnc1)/c1cccc2c1OCCCO2	-35	-36	12
COC(=O)c1ccc(Cl)c(NC(=O)CN(c2cccc(F)c2)S(C)(=O)=O)c1	6	/	?
NC(=O)c1ccccc1NC(=O)COc1cc(Cl)c(Cl)cc1Cl	-25	/	23
CSc1ccccc1NC(=O)CN(c1cc(Cl)ccc1C)S(C)(=O)=O	1	/	-2
C=C(C)C(=O)O[C@H]1[C@H]2C(=C)C(=O)O[C@@H]2C[C@@H](C)/C=C/C(=O)[C@](C)(O)[C@@H]1OC(=O)C(=C)C	?	3	107*
COc1ccc(C(=O)CSc2nnc(-c3ccccc3)n2-c2ccccc2)cc1	3	/	1
C[C@@H]1CN([C@@H](C)CO)C(=O)c2cccc(NC(=O)c3cnccn3)c2O[C@@H]1CN(C)Cc1ccc(C(=O)Nc2ccccc2N)cc1	32	/	129*
CC(C)CC(NS(=O)(=O)c1cccc2nsnc12)C(=O)O (stereo not given)	-16	/	5
CC(C)(C)C(=O)CSc1nnc(-c2ccco2)o1	-44	/	-23
COC(=O)c1cccc(C(=O)Nc2cnc3ccccc3c2)n1	-9	-3	123*
CCOc1ccc(OCC(=O)Nc2sc3c(c2C(N)=O)CCC(C)C3)cc1 (stereo not given)	-7	/	3
Cc1ccc(Cl)cc1NC(=O)CC(C(=O)O)N1CCNCC1 (stereo not given)	-2	/	-7
CCOC(=O)c1sc(NC(=O)C(C)(C)Oc2ccc(Cl)cc2)c(C#N)c1C	15	/	62
